Assay results: PMC8222333, “AsCas12a ultra nuclease facilitates the rapid generation of therapeutic cell medicines”

B1: TCTC (dsDNA)
DNA 1: GCTATCTAGTGCTCAGTACGCACTGTCTCAGGAAACTTCTGGCAGGACCAGGTCATGAGATCGGAAGAGCACACGTCTGAACTCCAGTCA
DNA 2: TGACTGGAGTTCAGACGTGTGCTCTTCCGATCTCATGACCTGGTCCTGCCAGAAGTTTCCTGAGACAGTGCGTACTGAGCACTAGATAGC
RNA: AAUUUCUACUCUUGUAGAUAGGAAACUUCUGGCAGGACC
B2: TGTC (dsDNA)
DNA 1: GCTATCTAGTGCTCAGTACGCACTGTGTCAGGAAACTTCTGGCAGGACCAGGTCATGAGATCGGAAGAGCACACGTCTGAACTCCAGTCA
DNA 2: TGACTGGAGTTCAGACGTGTGCTCTTCCGATCTCATGACCTGGTCCTGCCAGAAGTTTCCTGACACAGTGCGTACTGAGCACTAGATAGC
RNA: AAUUUCUACUCUUGUAGAUAGGAAACUUCUGGCAGGACC
B3: TCTG (dsDNA)
DNA 1: GCTATCTAGTGCTCAGTACGCACTGTCTGAGGAAACTTCTGGCAGGACCAGGTCATGAGATCGGAAGAGCACACGTCTGAACTCCAGTCA
DNA 2: TGACTGGAGTTCAGACGTGTGCTCTTCCGATCTCATGACCTGGTCCTGCCAGAAGTTTCCTCAGACAGTGCGTACTGAGCACTAGATAGC
RNA: AAUUUCUACUCUUGUAGAUAGGAAACUUCUGGCAGGACC
B4: TTCA (dsDNA)
DNA 1: GCTATCTAGTGCTCAGTACGCACTGTTCAAGGAAACTTCTGGCAGGACCAGGTCATGAGATCGGAAGAGCACACGTCTGAACTCCAGTCA
DNA 2: TGACTGGAGTTCAGACGTGTGCTCTTCCGATCTCATGACCTGGTCCTGCCAGAAGTTTCCTTGAACAGTGCGTACTGAGCACTAGATAGC
RNA: AAUUUCUACUCUUGUAGAUAGGAAACUUCUGGCAGGACC
B5: TTCT (dsDNA)
DNA 1: GCTATCTAGTGCTCAGTACGCACTGTTCTAGGAAACTTCTGGCAGGACCAGGTCATGAGATCGGAAGAGCACACGTCTGAACTCCAGTCA
DNA 2: TGACTGGAGTTCAGACGTGTGCTCTTCCGATCTCATGACCTGGTCCTGCCAGAAGTTTCCTAGAACAGTGCGTACTGAGCACTAGATAGC
RNA: AAUUUCUACUCUUGUAGAUAGGAAACUUCUGGCAGGACC
B6: TTTG (dsDNA)
DNA 1: GCTATCTAGTGCTCAGTACGCACTGTTTGAGGAAACTTCTGGCAGGACCAGGTCATGAGATCGGAAGAGCACACGTCTGAACTCCAGTCA
DNA 2: TGACTGGAGTTCAGACGTGTGCTCTTCCGATCTCATGACCTGGTCCTGCCAGAAGTTTCCTCAAACAGTGCGTACTGAGCACTAGATAGC
RNA: AAUUUCUACUCUUGUAGAUAGGAAACUUCUGGCAGGACC
B7: TTAA (dsDNA)
DNA 1: GCTATCTAGTGCTCAGTACGCACTGTTAAAGGAAACTTCTGGCAGGACCAGGTCATGAGATCGGAAGAGCACACGTCTGAACTCCAGTCA
DNA 2: TGACTGGAGTTCAGACGTGTGCTCTTCCGATCTCATGACCTGGTCCTGCCAGAAGTTTCCTTTAACAGTGCGTACTGAGCACTAGATAGC
RNA: AAUUUCUACUCUUGUAGAUAGGAAACUUCUGGCAGGACC

What was measured:
dAsCas12a WT = dAsCas12a WT (Acidaminococcus sp., UniProt U2UMQ6 1-1307, D908A;E993A;D1235A); assay: Spec-seq (native PAGE EMSA with sequencing of bound and unbound); 25 mM Tris-HCl pH 7.4, 150 mM KCl, 5 mM MgCl2, 10% glycerol, 1 mM DTT, 40 ng/uL salmon sperm DNA; 400 nM Cas12a, 480 nM crRNA, 50 nM library, 37 C 1 h; native P; high values mean tight binding
dAsCas12a Ultra = dAsCas12a Ultra (Acidaminococcus sp., UniProt U2UMQ6 1-1307, M537R;F870L;D908A;E993A;D1235A); assay: Spec-seq (native PAGE EMSA with sequencing of bound and unbound); 25 mM Tris-HCl pH 7.4, 150 mM KCl, 5 mM MgCl2, 10% glycerol, 1 mM DTT, 40 ng/uL salmon sperm DNA; 400 nM Cas12a, 480 nM crRNA, 50 nM library, 37 C 1 h; native PAGE at room temperature; high values mean tight binding; details: protein: recombinant
dAsCas12a E174R = dAsCas12a E174R (Acidaminococcus sp., UniProt U2UMQ6 1-1307, E174R;D908A;E993A;D1235A); assay: as above; details: protein: recombinant;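 also: relative affinity from the bound to unbound sequence frequency ratio in Spec-seq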
dAsCas12a S542R = dAsCas12a S542R (Acidaminococcus sp., UniProt U2UMQ6 1-1307, S542R;D908A;E993A;D1235A); assay: as above; details: protein: recombinant;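 also: relative affinity from the bound to unbound sequence frequency ratio in Spec-seq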
dAsCas12a K548R = dAsCas12a K548R (Acidaminococcus sp., UniProt U2UMQ6 1-1307, K548R;D908A;E993A;D1235A); assay: as above; details: protein: recombinant
d-enCas12a = d-enCas12a (Acidaminococcus sp., UniProt U2UMQ6 1-1307, E174R;S542R;K548R;D908A;E993A;D1235A); assay: as above; details: protein: recombinant
d-enCas12a-Ultra = d-enCas12a-Ultra (Acidaminococcus sp., UniProt U2UMQ6 1-1307, E174R;S542R;K548R;M537R;F870L;D908A;E993A;D1235A); assay: as above; details: protein: recombinant;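 also: relative affinity from the bound to unbound sequence frequency ratio in Spec-seq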

| Binder | binding signal (dAsCas12a WT) | binding signal (dAsCas12a Ultra) | binding signal (dAsCas12a E174R) | binding signal (dAsCas12a S542R) | binding signal (dAsCas12a K548R) | binding signal (d-enCas12a) | binding signal (d-enCas12a-Ultra) |
| --- | --- | --- | --- | --- | --- | --- | --- |
| B1 | -5.94 lnKA | -3.61 lnKA | -3.18 lnKA | -4.47 lnKA | -8.65 lnKA | -3.15 lnKA | -0.761 lnKA |
| B2 | -8.93 lnKA | -7.57 lnKA | -7.56 lnKA | -7.52 lnKA | -6.58 lnKA | -0.999 lnKA | -0.323 lnKA |
| B3 | -6.99 lnKA | -4.53 lnKA | -4.57 lnKA | -5.38 lnKA | – | -4.86 lnKA | -1.79 lnKA |
| B4 | -7.22 lnKA | -4.73 lnKA | -3.99 lnKA | -1.85 lnKA | -6.86 lnKA | -0.506 lnKA | -0.166 lnKA |
| B5 | -8.65 lnKA | -6.53 lnKA | -6.23 lnKA | -3.26 lnKA | -8.32 lnKA | -0.829 lnKA | -0.251 lnKA |
| B6 | -1.4 lnKA | -0.474 lnKA | -0.628 lnKA | -0.333 lnKA | -0.458 lnKA | -0.151 lnKA | -0.067 lnKA |
| B7 | -8.61 lnKA | -7.33 lnKA | -7.28 lnKA | -6.82 lnKA | -8.66 lnKA | -3.79 lnKA | -1.68 lnKA |
